SKKanGAS inh – blocks kanamycin growth of S. pyogenes SKKanGAS strain; BacTiter-Glo, 6 h; inhibition, % at 7.5 µM; hit rate 1.3% among 300,000;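 active means mean replicate score, as percent of positive control median, at least 50; inconclusive means mean below 50 but one replicate at or above 50; inactive means mean and every replicate below 50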;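 further: strain carries kanamycin resistance gene driven by streptokinase promoter and grows in 40 µg/ml kanamycin; loss of luminescence reflects streptokinase promoter inhibition or plain growth inhibition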
tim23-1 inh – tim23-1 yeast growth inhibition; S. cerevisiae tim23-1 growth, BacTiter-Glo luminescence, 24 h; inhibition, % at 20 µM; hit rate 1.3% among 330,000; AID 463212;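 active means growth inhibition of the mutant yeast at or above 50%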;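 further: temperature-sensitive mutant grown at 25 °C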
PfHsp90 set2 – inhibits growth of yeast expressing Plasmodium falciparum Hsp90 | S. cerevisiae expressing PfHsp90, BacTiter-Glo ATP, 48 h; yeast lacking PDR1 and PDR3 efflux regulators | inhibition, % at 9.4 µM | hit rate 0.32% among 310,000 | AID 504621;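 active means every replicate shows inhibition above about 80%, whatever the replicate mean, limit read from the data; inconclusive means mean inhibition reaches the set limit but some replicate falls short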
Calb FLC – C. albicans growth modulation with fluconazole; C. albicans CaCi-2 (fluconazole-resistant clinical isolate) + fluconazole, Alamar Blue growth, 48 h; growth inhibition, % (concentration not given with the values); hit rate 0.57% among 300,000;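 active means growth inhibition above about 58% in most replicates, limit read from the data, passing the limit was not always enough; inconclusive means exactly half the replicates above a set limit; inactive means most replicates below a set limit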;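 further: all wells also contain fluconazole at 8 µg/ml as a sub-toxic cotreatment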
tim10-1 inh – inhibits growth of tim10-1 mutant yeast; hit rate 2.2% among 330,000; inhibition, % at 20 µM; S. cerevisiae tim10-1 ts strain growth, BacTiter-Glo, 24 h;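 active means inhibition of at least 40%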;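 further: mutant grown at 25 °C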
TIM10 inh – growth inhibitors of TIM10 yeast strain; S. cerevisiae TIM10 strain growth, BacTiter-Glo luminescence, 24 h; inhibition, % at 10 µM; hit rate 1.4% among 330,000; AID 463195;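 active means inhibition of 40% or more at the single tested concentration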;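 further: wild-type TIM10 isogenic control strain grown at permissive 25 °C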
tim10-1 conf – tim10-1 yeast growth inhibition, confirmed; shares compounds with tim10-1 inh; S. cerevisiae tim10-1 ts strain growth, BacTiter-Glo, 24 h; inhibition, % at 20 µM; hit rate 56% among 7,400;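 active means inhibition of yeast growth at or above a set limit in either of two repeat tests at 20 µM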;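 further: tim10-1 mutant grown at permissive 25 °C to find synthetic lethal compounds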
TIM10 conf – TIM10 yeast growth inhibition, confirmed; shares compounds with TIM10 inh; S. cerevisiae tim10 strain growth, BacTiter-Glo luminescence, 24 h; inhibition, % at 10 µM; hit rate 63% among 4,600;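 active means inhibition of yeast growth at or above a set limit in either of two replicates at 10 µM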; further: this counterscreen used the strain with wild-type TIM10
tim23-1 confirm – tim23-1 yeast growth inhibition, confirmed. shares compounds with tim23-1 inh. S. cerevisiae tim23-1 growth, BacTiter-Glo luminescence, 24 h. inhibition, % at 20 µM. hit rate 83% among 4,400. AID 463218;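 active means inhibition above about 39% in either of two replicate wells at 20 µM, limit read from the data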;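 further: temperature-sensitive tim23-1 mutant grown at 25 °C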
Of the large screens only hits and unclear results are named; the others gave an inactive call (follow-up assays come after a bar, where shown). An excerpt weighted towards active compounds, which were near 4.7% of everything screened.

Cc1ccc(Cl)cc1N1CCN(C(=O)c2noc(C(C)C)c2[N+](=O)[O-])CC1	none
C[C@@H]1CC=C[C@H]2[C@H]1C(=O)N(Cc1ccccc1)[C@H]2c1ccc2ccccc2c1Br	SKKanGAS inh 57, tim23-1 inh 64, tim10-1 inh 69, TIM10 inh 65 | tim10-1 conf 73 | TIM10 conf 56 | tim23-1 confirm 71
COc1ccc(C(=O)NC(=S)Nc2ccc(CN3CCOCC3)cc2)cc1OC	none (no result: PfHsp90 set2)
O=C1CCC(C(=O)N2CCCCCC2)CN1CCc1ccc(Cl)cc1 (stereo not drawn)	none
CC(C)Cc1nc2oc3c(Cl)ncnc3c2c2c1CCC2	tim23-1 inh 55, tim10-1 inh 50 | tim10-1 conf 36 | tim23-1 confirm 55
CC12CCC(C/C1=N\OC(=O)c1ccc(F)cc1)C2(C)C (stereo not drawn)	tim23-1 inh 71, Calb FLC inconclusive, tim10-1 inh 66, TIM10 inh 71 | tim10-1 conf 64 | TIM10 conf 67 | tim23-1 confirm 78
O=C(c1ccccc1)c1cccc(NC(=O)c2ccc(Br)o2)c1	tim23-1 inh 52.6, tim10-1 inh 45.1, TIM10 inh 74.6 | tim10-1 conf 36.0 | TIM10 conf inactive | tim23-1 confirm 76.8
COC(C(=O)N1CCC(CCC(=O)Nc2ccccc2)CC1)c1ccccc1 (stereo not drawn)	none
COc1cccc(CNC(=O)COC(=O)c2nc(Cl)c(Cl)c(Cl)c2Cl)c1	tim23-1 inh 60, tim10-1 inh 56 (no result: SKKanGAS inh, Calb FLC) | tim10-1 conf 46 | tim23-1 confirm 57
CCOC(=O)CSc1nc(N)c(C#N)c(-c2ccc(OCC)cc2)c1C#N	none
NNc1nc(-c2ccccc2Cl)nc2sc3c(c12)CCCC3	tim23-1 inh 63, tim10-1 inh 58 | tim10-1 conf inactive | tim23-1 confirm 55
CC1CCCN(C(=O)N2c3ccccc3Sc3ccccc32)C1 (stereo not drawn)	none
COCc1cc(S(=O)c2ccc(Cl)cc2)nc(C)n1 (stereo not drawn)	none (no result: tim23-1 inh, tim10-1 inh, TIM10 inh)
CCOC(=O)C1CCN(S(=O)(=O)c2ccc(NC(=O)c3ccco3)cc2)CC1	tim23-1 inh 65, tim10-1 inh 69, TIM10 inh 66 | tim10-1 conf 62 | TIM10 conf 55 | tim23-1 confirm 69
CC1CCCCN1C(=O)CN1CCN(S(=O)(=O)c2ccc(Br)cc2Cl)CC1 (stereo not drawn)	tim23-1 inh 51.6, tim10-1 inh 42.7 (no result: SKKanGAS inh, Calb FLC) | tim10-1 conf inactive | tim23-1 confirm 43.4
CCN(CC(=O)NCCCN1CCOCC1)S(=O)(=O)c1ccc(Cl)cc1	none
COc1ccc(C(=O)Oc2c(CN3CCOCC3)cc(Cl)c3cccnc23)cc1	tim23-1 inh 54, Calb FLC 88, tim10-1 inh 41 | tim10-1 conf 33 | tim23-1 confirm 46
O=C(Nc1cccc2ccccc12)c1ccc([N+](=O)[O-])o1	SKKanGAS inh 53, tim23-1 inh 78, Calb FLC 86, tim10-1 inh 80, TIM10 inh 68 | tim10-1 conf 75 | TIM10 conf 74 | tim23-1 confirm 75
COc1ccccc1CC(=O)N1CCN(c2ccccc2)CC1	none
Cc1cc(=O)c2cc(Br)ccc2[nH]1	none (no result: PfHsp90 set2)
Cc1cc(N/N=C/c2ccc(Cl)cc2)nc(NCc2ccccc2)n1	tim23-1 inh 75, tim10-1 inh 48 | tim10-1 conf 41 | tim23-1 confirm inactive
CCOc1ccc(NC(=O)CN(C)S(=O)(=O)c2ccc(-c3ccc(=O)[nH]n3)s2)cc1	none
CCCn1c(=O)c(C(=O)N/N=C/c2ccccc2F)c(O)c2ccccc21	none (no result: PfHsp90 set2)
COC(=O)[C@]1(C)CCC[C@@]2(C)C3CC[C@@]4(C)C[C@]3(CCC21)CC(=O)N4 (stereo partly drawn)	none (no result: SKKanGAS inh, PfHsp90 set2, Calb FLC)
Cc1ccc2c(c1)C(=O)C(=O)N2CC(=O)Nc1ccccc1NC(=O)c1ccccn1	none
CC1(c2ccc(NC(=O)c3ccccc3F)cc2)CC1(Cl)Cl (stereo not drawn)	none
N#Cc1sc(NCc2cccc(Cl)c2)nc1Cl	tim23-1 inh 69, tim10-1 inh 58, TIM10 inh 44 | tim10-1 conf 49 | TIM10 conf 43 | tim23-1 confirm 57
O=Nc1ccc(NOC(=O)c2ccccc2)cc1	tim23-1 inh 59, tim10-1 inh 44, TIM10 inh 46 | tim10-1 conf 54 | TIM10 conf 53 | tim23-1 confirm 70
CC12CCC(C/C1=N/OC(=O)c1cccc([N+](=O)[O-])c1)C2(C)C (stereo not drawn)	tim23-1 inh 70, tim10-1 inh 42, TIM10 inh 62 | tim10-1 conf 66 | TIM10 conf 72 | tim23-1 confirm 75
CCCn1c(NC(=O)c2ccc([N+](=O)[O-])o2)nc2ccccc21	tim23-1 inh 51, tim10-1 inh 55, TIM10 inh 41 | tim10-1 conf 49 | TIM10 conf 61 | tim23-1 confirm 58
CC(O)c1ccc(Oc2cnccn2)cc1 (stereo not drawn)	none
COc1ccccc1-c1c(C)nn2c(N3CCC(C(N)=O)CC3)cc(C)nc12	none
CC(=O)c1sc(-c2ccc(Cl)cc2)cc1N	tim23-1 inh 59, tim10-1 inh 50 | tim10-1 conf inactive | tim23-1 confirm 45
CC1CCCCC1NC(=S)Nc1ccc(SC(F)F)cc1 (stereo not drawn)	tim23-1 inh 53.0, tim10-1 inh 65.8, TIM10 inh 70.2 (no result: PfHsp90 set2) | tim10-1 conf 64.8 | TIM10 conf 64.2 | tim23-1 confirm inactive
CC(=O)Nc1nc2nc(-c3ccccc3)cc(-c3ccccc3)n2n1	none
CC(=O)NC(C)c1cc(Cl)c2cccnc2c1O (stereo not drawn)	tim23-1 inh 53.4, tim10-1 inh 40.8 (no result: SKKanGAS inh, Calb FLC) | tim10-1 conf inactive | tim23-1 confirm inactive
COc1ccc(C(=O)c2sc(Nc3ccccc3)nc2N)cc1	none
Cc1ccc(N=Cc2c(C)[nH]n(-c3nc4ccccc4[nH]3)c2=O)cc1	SKKanGAS inh 66, tim23-1 inh 65, PfHsp90 set2 91, tim10-1 inh 62, TIM10 inh 44 | tim10-1 conf 60 | TIM10 conf inactive | tim23-1 confirm 68
CC(C)c1ccc(NC(=O)/C(C#N)=C/c2ccncc2)cc1	tim23-1 inh 78, tim10-1 inh 54 | tim10-1 conf inactive | tim23-1 confirm 55
O=C(Cn1ccc2ccccc2c1=O)NCC(=O)N1CCCCC1	none
COc1ccc(NS(=O)(=O)c2ccc(Br)cc2)cn1	none

From PubChem
